Assay outcomes deposited in PubChem by The Scripps Research Institute Molecular Screening Center.
Most compounds without a hit are left out; they make up all but 2.3% or so of the library.
M1 PAM – positive allosteric modulators of human M1 muscarinic receptor; P11229; CHO-K1 hM1, Fluo-8 calcium fluorescence, ACh EC20; 0% = ACh EC20, 100% = maximal ACh; activation, % at 3 µM; 360,000 compounds, 0.088% hits; in the data active = activation above about 19%, passing the limit was not always enough
Target sequence (P11229 whole entry, looked up): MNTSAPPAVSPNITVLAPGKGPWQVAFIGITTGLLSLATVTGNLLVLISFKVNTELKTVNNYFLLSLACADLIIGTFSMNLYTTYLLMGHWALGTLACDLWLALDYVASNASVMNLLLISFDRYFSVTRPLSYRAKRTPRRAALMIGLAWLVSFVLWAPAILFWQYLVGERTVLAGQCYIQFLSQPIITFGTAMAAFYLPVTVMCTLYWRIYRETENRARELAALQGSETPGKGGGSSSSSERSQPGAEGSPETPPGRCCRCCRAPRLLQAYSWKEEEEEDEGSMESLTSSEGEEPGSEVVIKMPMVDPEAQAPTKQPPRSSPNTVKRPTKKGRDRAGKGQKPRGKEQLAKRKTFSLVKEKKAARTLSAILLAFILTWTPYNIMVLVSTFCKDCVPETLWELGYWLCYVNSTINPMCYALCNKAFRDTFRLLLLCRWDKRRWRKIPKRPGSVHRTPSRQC
CHRM1 agonist – human M1 muscarinic receptor agonism; P11229; CHO-K1 hM1, Fluo-8 calcium fluorescence, agonist mode; 0% DMSO, 100% acetylcholine EC100; activation, % at 3 µM; 360,000 compounds, 0.33% hits; AID 588814;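 active = activation above the run's mean compound activation plus 3 SD, cut at about 16% in these data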;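 also: peak over basal fluorescence ratio within a 140 s kinetic read after compound addition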
CHO-K1 Ca PAM – counter-screen for M1 PAMs: effect in parental CHO-K1 cells | activation, % at 3 µM | 360,000 compounds, 0.02% hits | ATP EC20, Fluo-8 calcium fluorescence; 0% at ATP EC20, 100% at ATP max;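 active = activation above the run cutoff, the mean activation of all test compounds plus 3 SD, cut at about 40% in these data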;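 also: peak over basal fluorescence ratio in a 140 s read after ATP addition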
M1 ag parental – M1 agonist counterscreen hit in parental CHO-K1 cells | Fluo-8 calcium fluorescence; scaled to maximal ATP response, vehicle zero | activation, % at 3 µM | 360,000 compounds, 0.48% hits | AID 602248; in the data active = activation above about 15%;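 also: untransfected CHO-K1 host cells lacking M1 receptor as counterscreen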
CHRM1 antagonist – human CHRM1 antagonism; inhibition, % at 3 µM; CHO-K1 hM1, Fluo-8 calcium fluorescence, ACh EC80 antagonist; AID 588852; 360,000 compounds, 1.3% hits; P11229;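 active = percent inhibition above its own plate's cutoff, namely the mean of that plate's compound wells plus 3 SD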;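 also: peak over basal fluorescence ratio during 140 s after agonist addition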
CHO-K1 Ca antag – counter-screen for M1 antagonists: effect in parental CHO-K1 cells; ATP-induced calcium, Fluo-8 fluorescence; inhibition, % at 3 µM; 360,000 compounds, 0.6% hits; AID 602250;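 active = inhibition above a per-plate cutoff, the plate's mean sample inhibition plus 3 SD, cut at about 24% in these data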
Large screens that a line does not name were inactive; ! = not active in a repeat.

CCOC(=O)N1CCN(CC(O)COc2ccccc2C(C)C)CC1 (stereo not drawn)	CHRM1 agonist 20.0
CCC(c1nnnn1-c1ccc2c(c1)OCCO2)N1CCN(CC)CC1 (stereo not drawn)	none (no result: M1 PAM, CHRM1 agonist, CHRM1 antagonist)
C=CCNc1nc(Nc2ccc([N+](=O)[O-])cc2)nc(OC)n1	CHO-K1 Ca antag 29.3
COc1ccc(CNC(=O)c2sc(=O)n(Cc3ccccc3OC)c2C)cc1	none
COc1ccc2c(c1)C(=O)C1NC(=O)NC(=O)C1(Br)N2 (stereo not drawn)	none
CCCN(C(=O)/C=C/c1ccc(S(=O)(=O)N(CC)CC)cc1)C1CCS(=O)(=O)C1 (stereo not drawn)	none
CCOc1cc(CNCc2ccccc2)ccc1OCc1ccc(Cl)cc1	M1 ag parental 20, CHO-K1 Ca antag 29
N#Cc1ccc(OCC(=O)OCC(=O)Nc2sccc2C(N)=O)cc1	M1 ag parental 16.0
CC1CNCCN1S(=O)(=O)c1cccc2cnccc12 (stereo not drawn)	CHRM1 agonist 42.2!
C[C@H](CO)N1C[C@H](C)[C@@H](CN(C)S(=O)(=O)c2ccccc2)OCc2cn(nn2)CCCC1=O	CHRM1 antagonist 24.4
CC(C)Cc1nc2oc3c(Cl)ncnc3c2c2c1CCCC2	none
O=C(Nc1cc(Cl)cc(Cl)c1)c1cccnc1	M1 ag parental 18
COc1ccccc1N1CCN(C(=O)C2CCCN(S(=O)(=O)c3ccc4c(c3)CCCN4C(C)=O)C2)CC1 (stereo not drawn)	none
COc1ccc(CCNS(=O)(=O)c2ccc3c(c2)oc(=O)n3C)cc1OC	none
C=Cn1cc[n+](CC(=O)c2ccc(-c3ccccc3)cc2)c1	none
Cc1cc(N2CCN(C(c3ccccc3)c3ccccc3)CC2)n2ncnc2n1	CHRM1 antagonist 30
Cc1nc(SCC(=O)NC2CCS(=O)(=O)C2)c2c3c(sc2n1)CCCC3 (stereo not drawn)	CHRM1 antagonist 26
C[C@@H]1CN([C@H](C)CO)C(=O)c2cc(C#Cc3ccccc3F)cnc2O[C@@H]1CN(C)S(=O)(=O)c1ccccc1F	CHO-K1 Ca antag 25
CN(C)/C=N/NC(=O)C1Cc2c(ccc3ccccc23)O1 (stereo not drawn)	M1 ag parental 16.0
CC(C)C[C@H]1CN(CCCC[C@@H]2CNC(=O)C(=O)N2CCc2ccccc2)C(=O)C(=O)N1CCc1ccc(O)cc1	none (no result: M1 PAM, CHRM1 agonist, CHRM1 antagonist)
Cc1ccc(NC(=O)Nc2ccc3c(c2)OCO3)cc1F	none
O=C(NCc1cccc(Cl)c1)c1cc(=O)[nH]c2ccccc12	none
COc1ccc(OC)c(C(=O)c2coc3ccc(O)c(CN(C)C)c23)c1	none
CCN1C(=O)S/C(=C/c2c(OCc3ccc(C(=O)O)cc3)ccc3ccccc23)C1=O	CHRM1 agonist 29
Cc1cc(NC(=O)CCCn2nc([N+](=O)[O-])c(Br)c2C)no1	none
Cc1cc(C)c2c(=O)n(CC(=O)Nc3ccc(Br)c(C)c3)sc2n1	none
Nc1ccc(N(CCO)CCO)cc1	CHO-K1 Ca antag 100
CCOC(=O)c1[nH]c(C)c(/C(O)=C2\C(=O)C(=O)N(CCCN3CCOCC3)C2c2cccnc2)c1C (stereo not drawn)	M1 ag parental 19.4
COc1ccc(-c2ccc(CN3C(C)C(=O)N(Cc4cn(CC5CCCCC5)nn4)CCS3(=O)=O)cc2)cc1 (stereo not drawn)	CHO-K1 Ca antag 25.5
S=C(NCCN(C1CCCCC1)C1CCCC1)Nc1cccc(Cl)c1	none
COc1ccc(-c2csc(N(CCCN3CCOCC3)C(=O)c3ccco3)n2)cc1	CHRM1 antagonist 42.4
COc1cc2[nH]c(=O)n(CCC(=O)N3CC=C(c4ccccc4)CC3)c(=O)c2cc1OC	none
COc1ccc(NC(=O)C(=O)NCC2CCCN2S(=O)(=O)c2cc(C)ccc2C)cc1 (stereo not drawn)	CHO-K1 Ca antag 52
CC(=O)N1CCc2cc(S(=O)(=O)N3CCc4ccccc4C3)ccc21	none
O=C1NC(c2ccc(F)cc2)Oc2ccccc21 (stereo not drawn)	none
CCN1CCN(c2nc3c(c(=O)[nH]c(=O)n3C)n2CCSc2nc3ccccc3s2)CC1	CHRM1 agonist 29.9
CCOC(=O)C1(C)CCCN(C(=O)c2snnc2C)C1 (stereo not drawn)	none
CCN(CC)c1ccc(S(=O)(=O)N2CCOCC2)cc1NC(=O)COC(=O)/C=C/c1ccccc1	CHRM1 antagonist 32.4
Cc1nn(C)c(C(=O)N/N=C/c2ccccc2)c1[N+](=O)[O-]	CHRM1 antagonist 21
COCCNC(=O)C1(C)CCN(Cc2ccc(C(C)C)cc2)C1 (stereo not drawn)	none
CCOc1ccc(-c2c(C(=O)N/N=C/c3cccs3)nnn2-c2nonc2N)cc1	none
CCn1c(SCc2cccc(C)c2)nnc1-c1ccc(C)cc1	M1 ag parental 16
CCN(CC)CCN1C(=O)c2ccccc2NC1c1ccc(F)cc1 (stereo not drawn)	none
O=C(OCCN1CCCC1)C1(c2ccccc2)CCCC1	CHRM1 antagonist 99
Cc1ccc(NC(=O)CN2CCCN(S(=O)(=O)c3ccc(Br)s3)CC2)cc1	CHO-K1 Ca antag 24
Cc1ccc(OCC(O)CNCc2ccc(F)cc2)cc1 (stereo not drawn)	none
O=C(Cc1ncc(C(F)(F)F)cc1Cl)NCCc1ccccn1	none
O=S(=O)(c1ccc(Cl)c(S(=O)(=O)N2CCCC2)c1)N1CCCC1	CHRM1 antagonist 38
O=C(Nc1ccc(CN2CCOCC2)cc1)c1ccc(-c2cccc(Cl)c2)o1	none
CC(C)(C)OC(=O)NCCCCCNC(=O)c1nc[nH]c1C(=O)NCCCCCNC(=O)OC(C)(C)C	CHRM1 antagonist 43.9
O=c1sc2ccccc2c(N2CCCC2)c1[N+](=O)[O-]	none
CN(C)C(C)(C)C#CCC(c1ccccc1)c1ccccc1	CHRM1 antagonist 86.8
COc1ccc(N(C)S(=O)(=O)c2cccc(C(=O)NCC(c3ccco3)N3CCCC3)c2)cc1 (stereo not drawn)	none
CCCCNC(=O)C1(C)CCCCN1Cc1ccccc1-c1ccccc1 (stereo not drawn)	CHRM1 antagonist 31.2
CCOC(=O)C1CCC(CNCc2ccc(Cl)cc2)CC1 (stereo not drawn)	CHRM1 antagonist 45.3
CCOC(=O)C1=CCN(S(=O)(=O)c2ccccc2C)C1c1cccc(Br)c1 (stereo not drawn)	none
CCOC(=O)c1ccc(CNC(=O)C2CCC(=O)N(CCc3ccccc3)C2)o1 (stereo not drawn)	none
Cc1cccc(C(=O)NCC(=O)NC2CCN(Cc3ccccc3)CC2)c1	none
COCCNC(=O)CCC1CCN(Cc2ccc(-c3ccccc3)cc2)CC1	CHRM1 antagonist 99.1
